# Measurements published in PubChem BioAssay (NCI).
# The panel holds about 83,000 compounds, 20% with a hit somewhere; the sample as a whole holds those more often.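 Percent growth is the endpoint: 0 to 100 indicates growth inhibition (40 means 60% inhibition), 0 means no net growth, and negative values indicate cell death.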 Values without a mark were called inactive. Calls of active or inactive are those of the source. Rule for the calls: active = growth percent below 10; inactive = the rest.
# System: MDA-MB-468 breast
# Assay: NCI-60 one-dose screen, 48 h (100 = growth as untreated, 0 = no growth, -100 = all killed)
# Settings: 10 µM unless noted
row,SMILES,growth
1,COc1ccc(-c2c3c(N)c4c(nc3nc3c2c(C)nn3-c2ccccc2)CCCC4)cc1,70.3%
2,CCc1cccc2c1S/C(=C/c1ccc(OC)cc1)C2=O,27.3%
3,COc1ccc(C(c2cc(OC)c(OC)c(OC)c2)N2CCN(Cc3ccccc3)CC2)cc1 (stereo not drawn),53%
4,COc1ccc(NC(=O)[C@@H]2C[C@H]2c2ccccc2)c(C(N)=O)c1,101%
5,COc1ccc2cc(C(=O)c3coc4ccc(O)cc34)ccc2c1,126%
6,COCCOC(=O)c1ccc(C(C)C)cc1,106%
7,Cc1ccc2c(n1)C(=O)C(Oc1ccc(F)cc1)=CC2=O,87.7%
8,Cc1c(C)c2c(c(C)c1OCC(=O)O)CC[C@@](C)(CCC[C@@H](C)CCC[C@@H](C)CCCC(C)C)O2,0.25% [50 µM] (active)
9,O=c1/c(=C\c2ccc(-c3ccccc3)o2)sc2nc(-c3ccccc3)nn12,124%
10,O=C(Nc1ccc(N2CCNCC2)cc1)c1[nH]ncc1Nc1ncnc2sc3c(c12)CCC3,-83.5% (active)
11,CCOC(=O)Sc1ncnc2nc[nH]c12,75.3%
12,COc1ccc(/C(=C\c2cc(OC)c(OC)c(OC)c2)C(=O)N2CCCNCC2)cc1,98.1%
13,CCOC(=O)c1c(C)c2c(n1Cc1ccccc1)CSCC2=O,-9.03% [100 µM] (active)
14,Cc1cn(-c2cc(C(=O)Nc3cccc(-n4ccc5c(NC(=O)c6ccccc6)nccc54)c3)cc(C(F)(F)F)c2)cn1,-9.97% (active)
15,CC(C)=CCC[C@](C)(O)[C@H]1CC[C@]2(C)[C@@H]1CC[C@@H]1[C@@]3(C)CC[C@H](OC(=O)CCC(=O)O)C(C)(C)[C@@H]3CC[C@]12C,30.5% [100 µM]
16,CNc1ccc2c(c1)c1ccccc1n2C,102%
17,COc1cccc2cc(-c3cc4ccccc4[nH]3)c(=NC(=O)c3ccc(Cl)cc3)oc12,75%

row,SMILES,growth
1,O=C(Nc1cccc2[nH]c(C(F)(F)F)nc12)c1ccc(-n2cnnn2)cc1,80%
2,O=c1cc(C2NCCc3c2[nH]c2ccccc32)c2c(ccc3ccccc32)o1 (stereo not drawn),89.9%
3,C[C@H](c1nc2ccc(C#N)cc2[nH]1)[C@H]1CC[C@H]2[C@@H]3CCC4=CC(=O)CC[C@]4(C)[C@H]3CC[C@]12C,15.6%
4,Nc1ncc(-c2ccc3ncnc(N4CCc5ccc(Cl)cc54)c3c2)cn1,-38% (active)
5,C=C(C=O)[C@@H]1CC[C@]2(C)[C@H](C(=O)C=C3[C@H]4C[C@](C)(C(=O)OC)CC[C@]4(C)CC[C@]32C)[C@@]1(C)CCC#N,80.2%
6,O=C(Nc1ccc(-n2ccc3c(NC(=O)c4ccccc4)nccc32)cc1)Nc1ccc(Cl)c(Cl)c1,-90.1% (active)
7,COc1ccc(NC(=O)/N=c2\oc3c(OC)cccc3cc2-c2cc3ccccc3[nH]2)cc1,61.1%
8,Cc1ccc(S(=O)(=O)OC2COCOC2C(OS(=O)(=O)c2ccc(C)cc2)C2OCOCC2OS(=O)(=O)c2ccc(C)cc2)cc1 (stereo not drawn),108%
9,COc1ccc(-c2csc(NC(=O)c3cc(O)c(O)c(O)c3)n2)cc1,78.6%
10,COc1cccc(-c2nc3occn3c2-c2ccnc(NCCCNS(=O)(=O)c3ccc(C(F)(F)F)cc3)n2)c1,81.6%
11,COC(=O)/C=C/c1cc(OC)c2c(c1)[C@@H](C(=O)OC)[C@H](c1ccc(OC)c(OC)c1)O2,50.9%
12,COc1ccc(NC(=O)c2ccc(/C=C/C(=O)c3ncc[nH]3)cc2)cc1,44.3%
13,CC(C)OC(=O)N1CCOCC1,97.2%
14,O=C(C[C@]1(O)C(=O)Nc2ccc(Br)cc21)c1ccco1,109%
15,Ic1ccc(Nc2nc3nonc3nc2Nc2ccc(I)cc2)cc1,-4.36% (active)
16,COc1c(C2CC(=O)Nc3c2cnn3Cc2ccco2)cc2c(c1OC)OCO2 (stereo not drawn),16.2%
